# Most compounds without a hit are left out; they make up all but 1.6% or so of the library.
# SIRT5 inh = SIRT5 desuccinylase inhibitors, primary screen, biochemical, fluorescence imaging, single point, set 5; NAD-dependent protein deacylase sirtuin-5, mitochondrial (Homo sapiens), Q9NXA8; Purified SirT5, succinyl-peptide AMC, trypsin-coupled fluorescence; inhibition, % at 15 µM; actives 1.1% (n = 330,000); AID 652115, 2013; in the data active = inhibition above about 15%; inconclusive = no clear call, values can overlap the other calls
# Target sequence (Q9NXA8 whole entry, looked up): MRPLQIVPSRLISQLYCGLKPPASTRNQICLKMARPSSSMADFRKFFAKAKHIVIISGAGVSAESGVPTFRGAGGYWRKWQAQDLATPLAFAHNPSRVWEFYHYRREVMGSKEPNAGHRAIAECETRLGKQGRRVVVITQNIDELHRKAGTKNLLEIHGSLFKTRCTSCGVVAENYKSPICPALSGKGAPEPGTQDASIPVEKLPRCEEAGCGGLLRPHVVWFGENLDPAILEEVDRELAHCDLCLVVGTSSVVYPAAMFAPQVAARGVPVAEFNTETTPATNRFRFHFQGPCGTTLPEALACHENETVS
# CASP6 VEID inh = human caspase-6 inhibitors, primary screen, biochemical, VEID-R110 fluorescence, single point, set 2; P55212; purified caspase-6, Z-VEID-R110 cleavage fluorescence; inhibition, % at 12.5 µM; actives 0.53% (n = 350,000); AID 686996, 2013;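 active = mean inhibition across replicates at least about 35%, with every replicate also reaching that limit, limit read from the data; inconclusive = only one of the two criteria met; inactive = neither criterion met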;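 note: 0% = median of neutral control wells and 100% = no fluorescence left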
# NSD2 HMT inh = NSD2 histone methyltransferase inhibitors, primary screen, biochemical, AlphaScreen, single concentration, set 2; actives 0.54% (n = 310,000); inhibition, % at 12.5 µM; AID 743445, 2014; NSD2 peptide methylation, 120 min; Histone-lysine N-methyltransferase NSD2 (Homo sapiens), O96028; in the data active = inhibition above about 50%
# UBC9 SUMO inh = inhibitors of in vitro SUMOylation cascade, primary screen, biochemical, HTRF, uHTS; SUMO-conjugating enzyme UBC9 (Homo sapiens), P63279; HTRF SUMOylation assay, SAE1/SAE2 + UBC9; inhibition, % at 35 µM; actives 0.36% (n = 290,000); in the data active = inhibition above about 50%, passing the limit was not always enough; inconclusive = no clear call, values can overlap the other calls
# Target sequence (P63279 whole entry, looked up): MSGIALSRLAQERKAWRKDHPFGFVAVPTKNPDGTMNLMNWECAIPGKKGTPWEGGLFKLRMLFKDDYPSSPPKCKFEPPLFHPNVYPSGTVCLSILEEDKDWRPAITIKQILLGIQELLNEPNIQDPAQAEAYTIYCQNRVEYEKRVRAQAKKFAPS
# AlphaScreen art = AlphaScreen signal interference with preloaded methylated product, dose response, artefact control for NSD2 inhibitor project, biochemical, cherry-picked samples | actives 9.4% (n = 1,500) | shares compounds with NSD2 HMT inh | AID 1053174, 2014 | AlphaScreen artifact counterscreen, preloaded methylated H4 peptide | AC35, µM (highest dose often 10 µM), without a hit: top-dose activity change, negative = signal loss; call rule not given here
# Active calls of the source: *; u = inconclusive; x = no result shown.
SMILES,SIRT5 inh,CASP6 VEID inh,NSD2 HMT inh,UBC9 SUMO inh,AlphaScreen art
Cc1nn(CC(=O)N(C)C)c(=O)c2ccccc12,19*,-1,-4,-3,x
COc1ccc(C)cc1NCc1ccc(OC)c(C)c1OC,-4,2,80*,-7,-19%
CC(C)C1Nc2ccc(C(=O)O)cc2C2C=CCC21 (stereo unspecified),23*,10,58*,24,-5%
O=C(NCCNC(=O)Nc1ccc(Cl)cc1)Nc1ccc(Cl)cc1,-1,-1,-1,x,x
CC(=O)N1CCCc2cc(S(=O)(=O)CCC(=O)N3CCN(c4cccc(C)c4)C(C)C3)ccc21 (stereo unspecified),4,23,x,5,x
CCCNC(=O)C[C@H]1CC[C@@H]2[C@H](COC[C@H](O)CN2C(=O)CC)O1,0,4,x,x,x
C[C@@H]1CCCCO[C@H](CN(C)CC2CCCCC2)[C@H](C)CN([C@@H](C)CO)C(=O)c2cc(NS(=O)(=O)c3ccccc3)ccc2O1,-5,1,x,x,x
Cc1ccc(S(=O)(=O)Nc2ccc3c(c2)C(=O)N([C@@H](C)CO)C[C@H](C)[C@@H](CN(C)C(=O)Nc2ccc(F)cc2)O3)cc1,3,2,x,x,x
O=C(C[C@H]1C[C@H]2c3cc(NC(=O)C4CCOCC4)ccc3O[C@H]2[C@H](CO)O1)NCc1ccccn1,2,-2,x,x,x
COc1ccc(OC)c(NC(=O)Nc2ccc(Cl)cc2)c1,x,x,x,-15,x
COc1ccc(CN(C)C[C@H]2Oc3ccc(NC(=O)CCCCCC(=O)Nc4ccccc4N)cc3CC(=O)N([C@@H](C)CO)C[C@H]2C)cc1,x,0,x,x,x
CC1CCCN(S(=O)(=O)c2ccc(NC(=O)CN3CCN(C)CC3)cc2)C1 (stereo unspecified),x,x,90*,17,0%
Cc1cc(C)cc(NC(=O)c2ccc3c(c2)CCN3S(C)(=O)=O)c1,-1,0,-5,5,x
COc1ccc(S(=O)(=O)N(C)C[C@H]2Oc3ccc(NS(=O)(=O)c4ccc(Cl)cc4)cc3C(=O)N([C@H](C)CO)C[C@H]2C)cc1,3,-1,x,x,x
Cc1ccc(NC(=O)C[n+]2ccn(C3=C([O-])c4ccccc4C3=O)c2)cc1,x,1,89*,-3,-4%
O=C(OCc1cccc2ccccc12)C1CC(=O)N(c2ccccc2)C1 (stereo unspecified),-2,-4,79*,11,-4%
C[C@H](CO)N1C[C@H](C)[C@H](CN(C)C(=O)Nc2ccc(C(F)(F)F)cc2)Oc2ncc(-c3ccc(C#N)cc3)cc2C1=O,8,-3,x,x,x
O=c1[nH]c(CN2CCCCC2)ccc1O,4,22,65*,x,1%
CCN1C(=O)c2ccccc2S(=O)(=O)c2ccc(C(=O)NC(C)C)cc21,3,3,52*,-3,-5%
CC[n+]1c(/C=C/Nc2ccccc2)oc2ccccc21,x,x,81*,26,-4%
CCCCn1c(N)c(N(Cc2ccccc2OC)C(=O)c2cc(=O)[nH]c3ccccc23)c(=O)[nH]c1=O,0,-2,0,x,x
C[C@H](CO)N1C[C@H](C)[C@H](CN(C)S(C)(=O)=O)Oc2ccc(NC(=O)Nc3cccc4ccccc34)cc2CC1=O,3,5,x,x,x
C[C@@H]1CN([C@H](C)CO)C(=O)c2cc(NS(=O)(=O)c3ccc(F)cc3)ccc2O[C@@H](C)CCCCO[C@H]1CN(C)C(=O)Nc1ccccc1,6,-3,x,x,x
CCN(CC)CCNC(=O)Cc1nn(Cc2ccccc2)c(=O)c2ccccc12,-2,-3,51*,8,-2%
O=C(O)c1cccc(-n2cccc2/C=C2\NC(=O)N(Cc3ccc(F)cc3)C2=O)c1,16*,72*,28,18,x
SMILES,SIRT5 inh,CASP6 VEID inh,NSD2 HMT inh,UBC9 SUMO inh,AlphaScreen art
CC(C)(C)CN1CCNC(=O)C1CC(=O)N1CCC(C(=O)N2CCOCC2)CC1 (stereo unspecified),0,-4,79*,0,-4%
CCOc1ccc(CCNC(=O)c2cccc(S(=O)(=O)N3CCCCC3)c2)cc1OCC,-3,2,24,x,x
C=C(C)CNC(=S)Nc1cccc2cnccc12,-1,0,0,4,x
C[C@H](CO)N1C[C@H](C)[C@H](CN(C)Cc2ccccc2)OCc2ccccc2-c2c(n(C)c3ccccc23)C1=O,-1,1,x,x,x
CCCCN(CC)CCNC(=O)c1ccc2c(Cl)c3c(nc2c1)CCC3,-2,-10,75*,-7,-4%
Cc1cc(SCC(=O)c2ccc(O)c(O)c2)nc2ccccc12,-1,21,67*,2,-18%
Cn1c(NNC(=O)c2c(F)cccc2F)cc(=O)n(C)c1=O,-4,24,62*,52,-4%
C=CCn1c(N)c(C(=O)NCC2CCCO2)c2nc3ccccc3nc21 (stereo unspecified),x,x,99*,95*,12%
COCC(C)OC(=O)/C(C#N)=C\c1coc2ccc(C)cc2c1=O (stereo unspecified),3,-1,50*,15,-4%
CCc1ccc(NC(=S)Nc2cccc3cnccc23)cc1,3,2,98*,96,0%
COc1ccccc1-c1cnc2c(c1)C(=O)N([C@@H](C)CO)C[C@H](C)[C@@H](CN(C)C(=O)CN(C)C)O2,-4,1,x,x,x
C[C@H](CO)N1C[C@H](C)[C@@H](CN(C)C(=O)c2cc(-c3ccccc3)on2)OCc2cnnn2CCCC1=O,1,2,x,x,x
CC(C)NC(=O)Nc1ccc2c(c1)C(=O)N([C@H](C)CO)C[C@@H](C)[C@H](CN(C)S(C)(=O)=O)OCCCC[C@@H](C)O2,1,0,x,x,x
O=C(N/N=C1\C/C(=N\NC(=O)c2ccncc2)c2ccccc21)c1ccncc1,0,90*,108*,52*,-2%
CC(=O)c1ccc(-n2c(-c3cc(-c4ccco4)[nH]n3)n[nH]c2=S)cc1,x,x,59*,-3,-6%
Cc1cccnc1NC(=O)c1ccc(S(=O)(=O)N2CC(C)OC(C)C2)cc1 (stereo unspecified),-14,11,50*,6,-1%
COc1ccccc1N1CCN(S(=O)(=O)CCNC(=O)c2ccc(Br)o2)CC1,0,-2,76*,5,-1%
O=C(CCc1nnc(CCCCc2ccccc2)o1)NC1CCCC1,-2,-5,83*,-16,-5%
COCC(=O)Nc1ccc2c(c1)C(=O)N(C)C[C@H](OC)[C@@H](C)CN(Cc1cccnc1)[C@H](C)CO2,-5,0,x,x,x
O=C(O)C1CC(c2ccccc2F)=NO1 (stereo unspecified),x,x,108*,-1,-7%
CO[C@H]1CN(C)C(=O)c2cc(NS(=O)(=O)c3ccc(C)cc3)ccc2OC[C@@H](C)NC[C@H]1C,0,-1,x,x,x
COc1ccc(-c2ncncc2-c2ccccc2)c(O)c1,-4,6,68*,-2,-2%
CN1CCN(c2ccc(NC(=O)COc3cccc4ccccc34)cc2)CC1,-12,-5,-1,3,x
CCN(C(=S)Nc1ccc(C(C)=O)cc1)C1CCCCC1,21*,-2,53*,9,-3%
Cc1nc(C)c(C(=O)Nc2ncc([N+](=O)[O-])s2)o1,10,33,50*,15,-10%
CN(C)Cc1cn(CC[C@@H]2CC[C@H](NS(=O)(=O)c3ccc(-c4ccccc4)cc3)[C@H](CO)O2)nn1,10,2,x,x,x

# Bioassay records deposited in PubChem by several laboratories.
